Measured values published in the supplement of paper PMC10849652.
Of roughly 8,800 targets only a part is listed; those with a hit were picked by preference. About 0.5% of all pairs of compound and target were hits.

Key:
Experiment in all cases: log2 fold change, soluble protein after heating vs DMSO (PISA); higher = thermal stabilisation; K562 lysate, 10 uM; active = over 0.2 and 3.5 SD of the protein, either way, in both replicates (recomputed)
erlotinib = compound: C#Cc1cccc(Nc2ncnc3cc(OCCOC)c(OCCOC)cc23)c1 [erlotinib]
How it was run: (§1)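 K562 pellets were dounce-homogenised in PBS pH 7.4 with 1 mM MgCl2, and the crude extract at 1 mg/mL protein was treated with 10 μM compound for 30 min. Aliquots were heated for 3 min across 48°C-58°C, pooled, and brought to 0.5% NP-40 at 4°C; soluble protein was the supernatant after 21,000xg for 90 min. Soluble protein was quantified by TMTpro 16plex LC-MS/MS with channel sums equalised, and reported as log2 fold change in thermal stability against DMSO controls, with values from duplicates.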

[1] = compound: C/C(=N\NC(=O)C1=CC(=CC=C1)S(=O)(=O)N2CCOCC2)/C3=C(C=CC(=C3)Cl)O
How it was run: as §1

[2] = compound: C1=CC(=CC=C1C2=NC3=C(N2)C=C(C=C3)C(=O)N)OC4=CC=C(C=C4)Cl
How it was run: as §1

[3] = compound: C1=CC2=C(C=CC(=C2)/C=C\3/C(=O)NC(=NCC4=CC=CS4)S3)N=C1
How it was run: as §1

[4] = compound: C1=CC2=NC=CN=C2C=C1/C=C/3\C(=O)NC(=O)S3
How it was run: as §1

[5] = compound: C1=CC=C(C=C1)C2=NC(=C(N2)C3=CC=NC=C3)C4=CC(=C(C=C4)Cl)O
How it was run: as §1

[6] = compound: C1=CC=C2C(=C1)C3=NNC4=CC=CC(=C43)C2=O
How it was run: as §1

[7] = compound: C1CCN(C1)C(=O)NC2=CC=CC(=C2)NC3=NC=C(C(=N3)NCCC4=CN=CN4)Br
How it was run: as §1

[8] = compound: C1CN(CCC1(CC2=CC=C(C=C2)Cl)N)C3=NC=NC4=C3C=CN4
How it was run: as §1

IRAK-1-4 Inhibitor I = compound: C1COCCN1CCN2C3=CC=CC=C3N=C2NC(=O)C4=CC(=CC=C4)[N+](=O)[O-] [IRAK-1-4 Inhibitor I]
How it was run: as §1

Measured: log2 fold change

RECQL5 (UniProt O94762)
inactive: erlotinib 0.046 | [1] -0.093 | [2] 0.282 | [3] 0.083 | [4] 0.005 | [5] -0.002 | [6] 0.012 | [7] -0.062 | [8] 0.036 | IRAK-1-4 Inhibitor I 0.006

SDHA (UniProt P31040)
inactive: erlotinib 0.001 | [1] 0.034 | [2] 0.109 | [3] -0.006 | [4] 0.005 | [5] -0.005 | [6] 0.025 | [7] -0.009 | [8] 0.004 | IRAK-1-4 Inhibitor I 0.011

RNF123 (UniProt Q5XPI4)
Sequence of UniProt Q5XPI4 (Q5XPI4 whole entry, looked up): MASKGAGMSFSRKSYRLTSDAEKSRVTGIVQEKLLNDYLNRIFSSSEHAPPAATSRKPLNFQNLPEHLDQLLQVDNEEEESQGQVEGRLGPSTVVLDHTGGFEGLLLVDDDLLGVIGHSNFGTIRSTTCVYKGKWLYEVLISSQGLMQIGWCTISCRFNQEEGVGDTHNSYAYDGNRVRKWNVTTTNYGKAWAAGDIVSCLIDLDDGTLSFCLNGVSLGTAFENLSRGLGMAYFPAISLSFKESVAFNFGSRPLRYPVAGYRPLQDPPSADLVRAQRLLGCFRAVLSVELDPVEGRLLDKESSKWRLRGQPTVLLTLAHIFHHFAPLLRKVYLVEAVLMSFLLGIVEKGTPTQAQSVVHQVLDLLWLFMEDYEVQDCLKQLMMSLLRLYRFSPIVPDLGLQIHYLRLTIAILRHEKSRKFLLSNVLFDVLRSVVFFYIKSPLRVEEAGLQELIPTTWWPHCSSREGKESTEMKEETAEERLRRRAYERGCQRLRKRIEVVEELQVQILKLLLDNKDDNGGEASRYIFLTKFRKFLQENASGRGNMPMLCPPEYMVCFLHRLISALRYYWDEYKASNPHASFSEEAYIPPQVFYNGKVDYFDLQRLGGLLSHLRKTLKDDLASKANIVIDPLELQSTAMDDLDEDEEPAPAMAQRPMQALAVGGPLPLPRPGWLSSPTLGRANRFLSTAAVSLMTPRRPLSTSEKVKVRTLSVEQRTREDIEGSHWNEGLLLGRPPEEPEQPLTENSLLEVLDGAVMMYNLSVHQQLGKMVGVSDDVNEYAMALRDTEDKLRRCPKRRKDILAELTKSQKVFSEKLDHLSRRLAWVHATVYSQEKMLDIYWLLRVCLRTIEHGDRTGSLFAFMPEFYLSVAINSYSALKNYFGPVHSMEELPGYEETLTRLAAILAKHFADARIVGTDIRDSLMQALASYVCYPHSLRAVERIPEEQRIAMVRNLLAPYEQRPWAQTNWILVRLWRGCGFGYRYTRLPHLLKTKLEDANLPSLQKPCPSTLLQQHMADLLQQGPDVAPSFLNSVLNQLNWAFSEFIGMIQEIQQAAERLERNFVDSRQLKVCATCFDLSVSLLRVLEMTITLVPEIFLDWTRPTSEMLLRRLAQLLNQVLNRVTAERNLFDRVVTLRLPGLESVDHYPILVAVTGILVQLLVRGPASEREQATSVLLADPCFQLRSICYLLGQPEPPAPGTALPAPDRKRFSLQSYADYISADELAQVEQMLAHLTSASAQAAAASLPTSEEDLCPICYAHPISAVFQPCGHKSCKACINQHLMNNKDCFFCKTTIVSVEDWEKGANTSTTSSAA
inactive: erlotinib 0.058 | [1] 0.016 | [2] -0.008 | [3] 0.029 | [4] 0.019 | [5] -0.015 | [6] -0.035 | [7] -0.005 | [8] 0.044 | IRAK-1-4 Inhibitor I -0.019

REXO4 (UniProt Q9GZR2)
inactive: erlotinib -0.041 | [1] -0.195 | [2] -0.041 | [3] -0.084 | [4] -0.052 | [5] 0.027 | [6] -0.033 | [7] -0.022 | [8] 0.003 | IRAK-1-4 Inhibitor I -0.027

RBBP8 isoform 2 (UniProt Q99708)
inactive: erlotinib 0.073 | [1] -0.129 | [2] -0.031 | [3] 0.074 | [5] -0.004 | [6] -0.019 | [7] -0.017 | [8] -0.032 | IRAK-1-4 Inhibitor I 0.033
active: [4] 0.295

RDX (UniProt P35241)
inactive: erlotinib -0.013 | [1] 0.017 | [2] 0.014 | [3] -0.023 | [4] -0.032 | [5] 0.018 | [6] -0.009 | [7] 0.012 | [8] -0.025 | IRAK-1-4 Inhibitor I 0.006

RBBP7 isoform 2 (UniProt Q16576)
Sequence of UniProt Q16576 (Q16576 whole entry, looked up): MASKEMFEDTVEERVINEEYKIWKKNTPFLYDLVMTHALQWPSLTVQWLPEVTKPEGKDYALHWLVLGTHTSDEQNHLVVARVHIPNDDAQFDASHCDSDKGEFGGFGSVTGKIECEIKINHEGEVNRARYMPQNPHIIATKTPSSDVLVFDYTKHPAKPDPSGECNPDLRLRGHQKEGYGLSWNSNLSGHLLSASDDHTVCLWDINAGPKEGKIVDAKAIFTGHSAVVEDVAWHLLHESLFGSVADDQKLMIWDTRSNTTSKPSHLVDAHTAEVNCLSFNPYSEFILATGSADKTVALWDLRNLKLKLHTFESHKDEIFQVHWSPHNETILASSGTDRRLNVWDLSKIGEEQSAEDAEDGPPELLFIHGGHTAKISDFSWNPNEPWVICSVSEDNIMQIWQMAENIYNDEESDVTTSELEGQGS
inactive: erlotinib -0.036 | [1] 0.046 | [2] -0.036 | [3] -0.03 | [4] -0.013 | [5] -0.002 | [6] 0.055 | [7] 0.041 | [8] -0.026 | IRAK-1-4 Inhibitor I -0.006

RPL8 (UniProt P62917)
inactive: erlotinib 0.001 | [1] -0.307 | [2] -0.024 | [3] -0.025 | [4] -0.026 | [5] 0.007 | [6] 0.109 | [7] 0.019 | [8] -0.085 | IRAK-1-4 Inhibitor I -0.005

RNF40 (UniProt O75150)
Sequence of UniProt O75150 (O75150 whole entry, looked up): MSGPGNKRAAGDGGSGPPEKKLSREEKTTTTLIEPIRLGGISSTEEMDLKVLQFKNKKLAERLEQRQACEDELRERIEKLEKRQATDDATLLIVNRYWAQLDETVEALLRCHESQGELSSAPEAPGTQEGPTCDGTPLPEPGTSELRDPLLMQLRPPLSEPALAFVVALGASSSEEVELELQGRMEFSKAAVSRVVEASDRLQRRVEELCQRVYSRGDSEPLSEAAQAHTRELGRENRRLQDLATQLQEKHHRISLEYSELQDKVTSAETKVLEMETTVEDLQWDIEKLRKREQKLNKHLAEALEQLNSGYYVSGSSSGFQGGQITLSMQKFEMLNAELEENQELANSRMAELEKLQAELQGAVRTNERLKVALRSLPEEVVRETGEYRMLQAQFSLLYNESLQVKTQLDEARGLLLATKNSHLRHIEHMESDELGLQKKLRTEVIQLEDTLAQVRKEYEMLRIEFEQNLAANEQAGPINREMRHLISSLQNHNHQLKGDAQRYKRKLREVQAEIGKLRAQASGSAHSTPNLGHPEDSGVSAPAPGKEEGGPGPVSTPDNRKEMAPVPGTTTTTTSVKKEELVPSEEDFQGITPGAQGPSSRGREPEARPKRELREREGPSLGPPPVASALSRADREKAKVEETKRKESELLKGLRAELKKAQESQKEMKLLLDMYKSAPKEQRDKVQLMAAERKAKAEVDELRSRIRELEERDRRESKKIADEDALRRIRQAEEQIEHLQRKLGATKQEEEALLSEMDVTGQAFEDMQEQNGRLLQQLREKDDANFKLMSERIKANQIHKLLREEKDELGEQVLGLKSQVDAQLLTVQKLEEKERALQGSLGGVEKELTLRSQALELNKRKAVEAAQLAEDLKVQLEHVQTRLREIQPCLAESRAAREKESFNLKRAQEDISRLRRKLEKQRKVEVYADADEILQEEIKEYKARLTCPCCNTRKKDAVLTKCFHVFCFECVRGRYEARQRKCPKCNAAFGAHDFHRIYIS
inactive: erlotinib -0.008 | [1] -0.01 | [2] 0.007 | [3] -0.039 | [4] -0.016 | [5] 0.003 | [6] -0.04 | [7] 0.011 | [8] 0.024 | IRAK-1-4 Inhibitor I -0.008

SCD (UniProt O00767)
inactive: erlotinib 0.075 | [1] -0.093 | [2] 0.027 | [3] 0.056 | [4] -0.012 | [5] 0.009 | [6] 0.011 | [7] -0.24 | [8] -0.021 | IRAK-1-4 Inhibitor I 0.07

RHAG (UniProt Q02094)
inactive: erlotinib 0.017 | [1] -0.123 | [2] -0.087 | [3] 0.086 | [4] -0.007 | [5] -0.012 | [6] -0.145 | [7] -0.126 | [8] -0.014 | IRAK-1-4 Inhibitor I 0.081

RPN2 (UniProt P04844)
inactive: erlotinib 0 | [1] 0.014 | [2] -0.055 | [3] 0.022 | [4] 0.021 | [5] 0 | [6] -0.049 | [7] -0.007 | [8] 0.006 | IRAK-1-4 Inhibitor I 0.007

RPTOR (UniProt Q8N122)
inactive: erlotinib 0.032 | [1] 0.002 | [2] 0.062 | [3] 0.013 | [4] 0.017 | [5] -0.002 | [6] -0.002 | [7] -0.036 | [8] -0.015 | IRAK-1-4 Inhibitor I 0.003

RNASEL (UniProt Q05823)
inactive: erlotinib 0.103 | [1] -0.025 | [2] -0.019 | [3] -0.01 | [4] 0.099 | [5] 0.009 | [6] -0.062 | [7] -0.031 | [8] 0.005 | IRAK-1-4 Inhibitor I 0.006

RAD50 isoform 2 (UniProt Q92878)
inactive: erlotinib -0.009 | [1] -0.007 | [2] 0.019 | [3] 0.006 | [4] -0.014 | [5] -0.023 | [6] -0.039 | [7] 0.005 | [8] -0.01 | IRAK-1-4 Inhibitor I -0.054

RAF1 isoform 2 (UniProt P04049)
inactive: erlotinib -0.011 | [1] -0.033 | [2] -0.016 | [3] -0.072 | [4] -0.113 | [5] -0.009 | [6] 0.007 | [7] 0.036 | [8] -0.044 | IRAK-1-4 Inhibitor I -0.058

RIPK1 (UniProt Q13546)
inactive: erlotinib -0.026 | [1] -0.01 | [2] -0.017 | [3] -0.022 | [4] -0.015 | [5] 0.008 | [6] 0.08 | [7] 0.031 | [8] -0.057 | IRAK-1-4 Inhibitor I 0

RARS (UniProt P54136)
inactive: erlotinib 0.037 | [1] 0.029 | [2] -0.023 | [3] 0.023 | [4] 0.043 | [5] 0.029 | [6] -0.025 | [7] -0.005 | [8] 0.005 | IRAK-1-4 Inhibitor I 0.008

RRM1 (UniProt P23921)
inactive: erlotinib 0.018 | [1] -0.019 | [2] 0.007 | [3] 0.025 | [4] 0.029 | [5] -0.01 | [6] -0.043 | [7] -0.046 | [8] -0.022 | IRAK-1-4 Inhibitor I 0.021

RCC1 isoform 2 (UniProt P18754)
inactive: erlotinib 0.016 | [1] 0.005 | [2] -0.033 | [3] 0 | [4] 0.017 | [5] 0.007 | [6] -0.024 | [7] -0.008 | [8] -0.043 | IRAK-1-4 Inhibitor I -0.022

RAP1GAP isoform 4 (UniProt P47736)
Sequence of UniProt P47736 (P47736 whole entry, looked up): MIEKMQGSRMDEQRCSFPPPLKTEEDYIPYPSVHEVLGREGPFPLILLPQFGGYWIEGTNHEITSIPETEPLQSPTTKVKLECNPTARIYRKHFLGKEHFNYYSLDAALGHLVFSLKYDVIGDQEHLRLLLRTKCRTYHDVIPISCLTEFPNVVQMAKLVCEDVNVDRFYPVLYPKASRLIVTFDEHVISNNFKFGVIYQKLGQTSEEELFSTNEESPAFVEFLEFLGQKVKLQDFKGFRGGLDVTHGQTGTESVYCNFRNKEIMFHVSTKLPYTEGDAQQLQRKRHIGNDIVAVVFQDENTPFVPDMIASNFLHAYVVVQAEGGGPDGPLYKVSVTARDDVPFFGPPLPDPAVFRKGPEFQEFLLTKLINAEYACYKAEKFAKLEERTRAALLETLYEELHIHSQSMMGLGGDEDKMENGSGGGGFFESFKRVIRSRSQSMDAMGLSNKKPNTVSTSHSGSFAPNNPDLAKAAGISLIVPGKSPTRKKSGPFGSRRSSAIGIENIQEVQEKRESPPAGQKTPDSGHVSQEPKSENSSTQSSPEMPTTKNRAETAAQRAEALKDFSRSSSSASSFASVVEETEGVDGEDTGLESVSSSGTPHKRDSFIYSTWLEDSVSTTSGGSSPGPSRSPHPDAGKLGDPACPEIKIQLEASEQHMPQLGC
inactive: erlotinib 0.087 | [1] -0.028 | [2] -0.011 | [3] -0.018 | [4] -0.019 | [5] -0.012 | [6] -0.005 | [7] 0.02 | [8] 0.056 | IRAK-1-4 Inhibitor I 0.041

SEC61G (UniProt P60059)
inactive: erlotinib 0.065 | [1] -0.196 | [2] -0.111 | [3] 0.032 | [4] 0.043 | [5] 0.032 | [6] -0.126 | [7] -0.096 | [8] 0.065 | IRAK-1-4 Inhibitor I 0.083

RNF181 (UniProt Q9P0P0)
Sequence of UniProt Q9P0P0 (Q9P0P0 whole entry, looked up): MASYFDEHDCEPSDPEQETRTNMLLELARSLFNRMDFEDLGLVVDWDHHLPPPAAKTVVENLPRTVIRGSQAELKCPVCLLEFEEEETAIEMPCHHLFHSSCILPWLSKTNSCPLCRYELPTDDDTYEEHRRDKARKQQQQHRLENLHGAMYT
inactive: erlotinib 0.031 | [1] 0.037 | [2] 0.016 | [3] 0.036 | [4] -0.001 | [5] 0.022 | [6] -0.058 | [7] 0.03 | [8] 0.099 | IRAK-1-4 Inhibitor I -0.014

SAR1B (UniProt Q9Y6B6)
inactive: erlotinib -0.143 | [1] 0.011 | [2] 0.042 | [3] -0.046 | [4] -0.065 | [5] -0.045 | [6] 0.029 | [7] -0.126 | [8] 0.025 | IRAK-1-4 Inhibitor I 0.041

RPS4X (UniProt P62701)
inactive: erlotinib -0.016 | [1] 0.014 | [2] -0.012 | [3] -0.012 | [4] -0.018 | [5] -0.002 | [6] -0.005 | [7] 0.017 | [8] 0.004 | IRAK-1-4 Inhibitor I 0.03

RELN (UniProt P78509)
inactive: erlotinib 0.012 | [1] 0.004 | [2] 0.014 | [3] 0.025 | [4] 0.001 | [5] 0.033 | [6] -0.015 | [7] 0.042 | [8] 0.058 | IRAK-1-4 Inhibitor I 0.002

SAMD4A (UniProt Q9UPU9)
inactive: erlotinib -0.172 | [1] -0.014 | [2] 0.11 | [3] 0.097 | [4] -0.153 | [5] 0.11 | [6] -0.041 | [7] -0.046 | [8] 0.013 | IRAK-1-4 Inhibitor I 0.063

RPS9 (UniProt P46781)
inactive: erlotinib -0.034 | [1] 0.022 | [2] -0.03 | [3] -0.054 | [4] -0.016 | [5] -0.011 | [6] 0.011 | [7] 0.025 | [8] -0.018 | IRAK-1-4 Inhibitor I -0.017

SERINC3 (UniProt Q13530)
Sequence of UniProt Q13530 (Q13530 whole entry, looked up): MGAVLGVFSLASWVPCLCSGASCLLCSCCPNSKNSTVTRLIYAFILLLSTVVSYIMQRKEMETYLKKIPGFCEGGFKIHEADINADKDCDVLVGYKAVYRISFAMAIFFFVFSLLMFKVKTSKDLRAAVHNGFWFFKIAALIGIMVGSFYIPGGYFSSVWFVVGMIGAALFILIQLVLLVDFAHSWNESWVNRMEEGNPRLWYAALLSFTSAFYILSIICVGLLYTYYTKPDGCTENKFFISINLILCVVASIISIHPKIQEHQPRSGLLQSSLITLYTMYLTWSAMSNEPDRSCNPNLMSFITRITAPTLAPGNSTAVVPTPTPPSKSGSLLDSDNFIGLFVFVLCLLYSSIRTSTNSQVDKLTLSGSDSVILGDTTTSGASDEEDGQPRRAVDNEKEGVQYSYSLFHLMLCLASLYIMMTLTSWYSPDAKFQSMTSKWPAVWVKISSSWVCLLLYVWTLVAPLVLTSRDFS
inactive: erlotinib 0.068 | [1] 0.145 | [2] 0.065 | [3] 0.073 | [4] 0.021 | [5] -0.02 | [6] -0.101 | [7] -0.03 | [8] 0.024 | IRAK-1-4 Inhibitor I 0.018

RAI14 isoform 2 (UniProt Q9P0K7)
Sequence of UniProt Q9P0K7 (Q9P0K7 whole entry, looked up): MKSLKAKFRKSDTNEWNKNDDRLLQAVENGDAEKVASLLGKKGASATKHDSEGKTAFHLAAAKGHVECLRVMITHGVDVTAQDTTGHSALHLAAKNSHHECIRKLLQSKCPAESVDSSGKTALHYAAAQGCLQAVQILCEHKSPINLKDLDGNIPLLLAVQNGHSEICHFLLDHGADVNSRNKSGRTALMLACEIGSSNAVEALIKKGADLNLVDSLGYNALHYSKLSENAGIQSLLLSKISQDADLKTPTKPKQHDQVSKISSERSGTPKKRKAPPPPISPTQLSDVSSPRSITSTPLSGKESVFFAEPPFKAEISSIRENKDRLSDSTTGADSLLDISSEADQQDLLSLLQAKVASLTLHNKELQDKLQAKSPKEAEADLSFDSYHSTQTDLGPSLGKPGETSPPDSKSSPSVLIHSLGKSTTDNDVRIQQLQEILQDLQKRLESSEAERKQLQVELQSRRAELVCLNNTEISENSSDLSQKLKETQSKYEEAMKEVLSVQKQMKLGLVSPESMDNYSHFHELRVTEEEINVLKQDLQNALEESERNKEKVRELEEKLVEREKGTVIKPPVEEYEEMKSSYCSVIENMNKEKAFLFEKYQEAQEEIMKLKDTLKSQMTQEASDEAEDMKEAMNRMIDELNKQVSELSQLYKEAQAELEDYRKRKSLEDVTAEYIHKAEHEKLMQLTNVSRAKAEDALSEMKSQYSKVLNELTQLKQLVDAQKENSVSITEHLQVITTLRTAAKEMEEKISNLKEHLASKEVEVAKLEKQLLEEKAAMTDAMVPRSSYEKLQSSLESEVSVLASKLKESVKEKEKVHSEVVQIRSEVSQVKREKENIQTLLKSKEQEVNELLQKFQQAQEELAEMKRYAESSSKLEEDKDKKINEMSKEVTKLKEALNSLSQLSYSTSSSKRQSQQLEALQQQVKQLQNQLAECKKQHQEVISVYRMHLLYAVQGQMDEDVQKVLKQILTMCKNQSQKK
inactive: erlotinib 0.015 | [1] 0.006 | [2] -0.007 | [3] 0.004 | [4] 0.001 | [5] 0.021 | [6] 0.02 | [7] 0 | [8] -0.018 | IRAK-1-4 Inhibitor I -0.028
